Test [1] is described as follows: blockers of polyQ-driven CASP3 activation – cell-based (AID 1583). Conditions: polyglutamine-induced caspase-3 activation, cell assay; stronger effect = higher value;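 tested at 10 µM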.
Test [2] is described as follows: yeast 75Q aggregation reduction – 75Q-TubU reporter (AID 1593). Conditions: Yeast 75Q polyglutamine aggregation reporter.
Test [3] is described as follows: restoration of touch response, mutant HTT neurons – whole organism, C. elegans mechanosensory neurons, N-terminal huntingtin (AID 1599). Conditions: C. elegans polyQ-huntingtin mechanosensory neurons, stronger effect = higher value.
The nature of test [4]: blockers of cytochrome c efflux from mitochondria – biochemical, purified mitochondria (AID 1603).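 Further: mouse liver mitochondria challenged with calcium chloride; signal normalized to the plate average as 100%.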 Conditions: stronger effect = lower value.
Test [5] can be described thus: polyglutamine aggregate formation blockers (AID 1604). Particulars: polyglutamine-induced protein aggregation inhibition assay; stronger effect = higher value; tested at 2.5 µM.
Test [6] can be described thus: glutamate transport activators, MN-1 cells, MN-1 cell line (AID 1612).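 Further: tested at 1 µM final; 0% = mean of DMSO vehicle wells on each plate; positive means more glutamate uptake than control and negative means less.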 Particulars: MN-1 motor neuron cells, stronger effect = higher value.
Test [7] is described as follows: GFP-Q80 aggregate reduction, neuronal-like cells, cell-based, NGF-treated PC12, GFPQ80 (AID 1614).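 Further: lower means fewer inclusions and 0 means no inclusions at all.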 Particulars: PC12 NGF-treated GFP-polyQ80 inclusion reduction.
A short description of test [8]: 75Q-TubH aggregate inhibition, S. cerevisiae, yeast (AID 1616). Conditions: S. cerevisiae 75Q-TubH polyglutamine aggregation suppression; stronger effect = higher value.
A short description of test [9]: P. berghei load reduction in hepatocytes – cell-based, HepG2, luciferase luminescence, HepG2 viability, primary screen (AID 624349).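 Further: 100% = mean of DMSO negative control wells on the same plate.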 Conditions: P. berghei liver stage in HepG2, luciferase luminescence, concentration not given here; parasite load remaining: stronger effect = lower value; viability: measured here: HepG2 viability without parasites.
The nature of test [10]: EMT-state selective cytotoxicity in co-culture – imaging, PC-3E GFP, TEM4-18 mCherry, primary screen (AID 1345086;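 active means compounds killing one labelled cell type while sparing the other, by normalised counts and ratio limits, not self-fluorescent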;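 on all read-outs here: cells exposed to compound for 72 h before imaging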;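 on red/green cell ratio (normalised): normalised mesenchymal count divided by normalised epithelial count so high means epithelial killing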). Conditions: PC-3E GFP / TEM4-18 mCherry co-culture, imaging cell counts, at 1 µM; for red/green cell ratio (normalised): actives lie on both sides, counts scaled to control wells, 1 = unselective.
Test [11] can be described thus: viability loss with induced miR-34 in A549 – imaging, A549 dox-inducible miR-34, nuclei and caspase counts, primary screen (AID 1347080;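 active means compounds whose cell count with miR-34 switched on is under 0.7 times the count with it off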). Conditions: A549 miR-34 inducible, Hoechst nuclei count, 48 h.
For test [12], the target named is Mitogen-activated protein kinase 7 (Homo sapiens) (UniProt Q13164). As to the kind of experiment: Gal4-ERK5 driven luciferase induction – cell-based, HTS, primary screen (AID 1508626;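 active means luciferase signal above three times the same-plate solvent-only control wells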;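 further: luciferase driven by Gal4-ERK5 fusion binding five Gal4 sites before minimal TATA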). Particulars: HeLa Gal4-ERK5 transactivation, 18 h, at 5 µM, stronger effect = higher value.
Test [13] deals with NAD(+) hydrolase SARM1 (Homo sapiens) (UniProt Q6SZW1). Put plainly: blocking NAD cleavage by SARM1 SAM-TIR – cell lysate, NAD-Glo luminescence (AID 1508614;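 active means compound whose remaining NAD level is above about 45 nM, limit read from the data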). Conditions: SAM-TIR HEK293T lysate NADase, at 1 µM, stronger effect = higher value.
Test [14] is described as follows: compounds altering viability of human ES cells (AID 493140; call rule not given here;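 further: cells exposed to compounds for four days before counting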). Conditions: human embryonic stem cell survival screen; stronger effect = higher value.
The nature of test [15]: rescue of PC12 cells from polyQ htt toxicity – LDH release (AID 1610). Conditions: PC12 mutant huntingtin toxicity, final LDH at 4 uM, stronger effect = lower value. (LDH in the medium is a marker of cell lysis.)
Test [16] can be described thus: glutamate excitotoxicity neuroprotectants – cell-based, TUNEL DNA degradation staining, MNGlu (AID 1594; call rule not given here). Conditions: motor neurons, glutamate-induced death, at 1 µM, stronger effect = higher value.
[17] abbreviates: measured here: epithelial PC-3E GFP cell survival.
The mark [18] stands for this setting: measured here: mesenchymal TEM4-18 mCherry cell survival.
Setting [19] is: stronger effect = lower value, cell number ratio, induced over uninduced.
Where [20] appears, read: measured here: relative caspase fold change +Dox/-Dox.
[21] abbreviates: measured here: total cells with miR-34 induction, stronger effect = lower value.
Setting [22] is: measured here: total cells without miR-34 induction.

SMILES strings stand for the structures. Several values for one entry are separate records, joined by “and”; a condition that tells them apart may be missing. Equal entries are not always repeated. Inconclusive results are not listed. For some of these results: Results with a measured potency or affinity are listed apart. Activity calls are given as the source filed them. Unless noted, no stated cut-off is given here; in the data, active means parasite load remaining mostly below about 12% (no sharp cut-off); inactive means mostly above about 10%.

Mitogen-activated protein kinase 7 (Homo sapiens), sequence (Q13164 whole entry, looked up, the tested form may be a part): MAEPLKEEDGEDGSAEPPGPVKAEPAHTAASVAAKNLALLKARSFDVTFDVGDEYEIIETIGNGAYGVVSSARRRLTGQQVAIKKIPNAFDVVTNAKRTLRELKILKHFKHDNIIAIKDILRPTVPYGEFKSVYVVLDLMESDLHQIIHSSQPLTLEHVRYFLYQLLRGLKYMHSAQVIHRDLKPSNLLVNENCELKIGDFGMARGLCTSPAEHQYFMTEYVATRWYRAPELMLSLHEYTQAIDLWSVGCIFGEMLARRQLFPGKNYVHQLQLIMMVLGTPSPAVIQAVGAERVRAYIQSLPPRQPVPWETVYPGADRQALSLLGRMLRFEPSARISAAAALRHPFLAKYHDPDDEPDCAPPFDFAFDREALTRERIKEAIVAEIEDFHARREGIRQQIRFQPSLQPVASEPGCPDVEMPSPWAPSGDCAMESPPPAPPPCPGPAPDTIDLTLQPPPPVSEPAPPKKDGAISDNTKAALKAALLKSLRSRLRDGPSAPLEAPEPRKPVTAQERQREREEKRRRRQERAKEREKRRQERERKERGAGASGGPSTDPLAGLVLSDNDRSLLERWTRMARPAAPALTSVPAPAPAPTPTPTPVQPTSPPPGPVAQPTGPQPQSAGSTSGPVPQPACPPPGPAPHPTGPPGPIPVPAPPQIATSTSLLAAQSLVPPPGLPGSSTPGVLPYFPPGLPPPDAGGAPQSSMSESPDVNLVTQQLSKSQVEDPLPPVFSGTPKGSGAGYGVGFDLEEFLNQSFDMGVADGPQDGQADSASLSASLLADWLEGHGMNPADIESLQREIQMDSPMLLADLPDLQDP
NAD(+) hydrolase SARM1 (Homo sapiens), sequence (Q6SZW1 whole entry, looked up): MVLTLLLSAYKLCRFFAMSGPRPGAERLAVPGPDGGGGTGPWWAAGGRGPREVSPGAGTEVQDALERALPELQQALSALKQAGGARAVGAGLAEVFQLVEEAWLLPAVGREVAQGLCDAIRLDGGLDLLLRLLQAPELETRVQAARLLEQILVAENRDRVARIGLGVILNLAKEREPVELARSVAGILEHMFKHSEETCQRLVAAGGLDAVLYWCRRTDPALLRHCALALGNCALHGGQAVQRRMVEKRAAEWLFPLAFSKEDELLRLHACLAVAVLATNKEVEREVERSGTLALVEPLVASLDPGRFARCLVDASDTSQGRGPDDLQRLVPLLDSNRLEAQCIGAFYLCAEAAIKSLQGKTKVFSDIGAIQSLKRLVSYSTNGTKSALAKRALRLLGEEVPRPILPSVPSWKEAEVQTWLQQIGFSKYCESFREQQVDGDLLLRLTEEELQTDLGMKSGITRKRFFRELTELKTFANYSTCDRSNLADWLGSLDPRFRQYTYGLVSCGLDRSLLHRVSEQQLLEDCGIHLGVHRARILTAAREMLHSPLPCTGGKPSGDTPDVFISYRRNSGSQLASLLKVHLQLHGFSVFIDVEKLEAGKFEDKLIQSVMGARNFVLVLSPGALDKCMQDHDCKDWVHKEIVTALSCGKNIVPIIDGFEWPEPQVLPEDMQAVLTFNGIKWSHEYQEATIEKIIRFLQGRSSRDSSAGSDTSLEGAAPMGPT

The term inhibition denotes how much of the control response was suppressed. What is called viability is a read-out of living cells in per cent, often relative to untreated cells. For `Cc1c(C)c2c(c(C)c1O)CCC(C)(CCCC(C)CCCC(C)CCCC(C)C)O2` (stereo not given), in [1], the inhibition is 25.1%. Also, the score in test [2] was -0.94. Further, in test [3], the rescue above control was -0.91. The cytochrome c release ratio in test [4] turned out to be 1.24. The compound also yielded an inhibition of aggregation in test [5] of 78.9%. Also, the glutamate uptake change in test [6] is -4.89%. The same compound registered an inclusion score in test [7] of 2. In [8], this compound displayed an aggregation suppression score of 0.219. Besides, the parasite load remaining in [9] was 67.5% (inactive). Further, the viability in test [9] amounted to 90.7%. In addition, the red/green cell ratio (normalised) in [10] was 1.01 (inactive). The normalised cell number amounted to 0.82 in test [10] (setting [17]) and 0.83 in test [10] (setting [18]). In addition, the fold change in test [11] (setting [19]) is 0.899 (inactive); in test [11] (setting [20]), 1.09. Also, the cell count is 10700 in test [11] (setting [21]) and 11900 in test [11] (setting [22]). Moreover, the luciferase signal in [12] was 44 AU (inactive).
`O=C(CNC(=O)c1ccc(Cl)cc1)NO`: the parasite load remaining in [9] is 45.5% (inactive). In addition, the viability in test [9] came out at 106%. Further, the red/green cell ratio (normalised) in test [10] was 0.95 (inactive). Also, the values for the normalised cell number in test [10] (setting [17]) and in test [10] (setting [18]) were 1.13 and 1.08, respectively. Further, the figures for the fold change in [11] (setting [19]) and in test [11] (setting [20]) were 0.961 (inactive) and 3.28, respectively. Moreover, the cell count in test [11] (setting [21]) was 12100; in test [11] (setting [22]), 12600. The remaining NAD in test [13] is 10 nM (inactive). Besides, in test [12], the luciferase signal is 60 AU (inactive).
Consider `COc1cc(/C=C/C(=O)N2CCC=CC2=O)cc(OC)c1OC`, for which the survival in [14] is 0.417 (inactive). For the same compound, the parasite load remaining in test [9] is -9.42% (inactive) and 36.9% (inactive). Further, the viability in [9] was 36.5% and 76.3%. Besides, the red/green cell ratio (normalised) in test [10] was 1.8 (active). In addition, the normalised cell number in test [10] (setting [17]) came out at 0.39; in test [10] (setting [18]), 0.7. Moreover, the fold change in [11] (setting [19]) is 0.965 (inactive); in test [11] (setting [20]), 1.26. Also, the figures for the cell count in test [11] (setting [21]) and in test [11] (setting [22]) were 3400 and 3530, respectively. Also, the luciferase signal in test [12] was 460 AU (active).
Consider `COc1ccc(C[C@H](N)C(=O)N[C@@H]2[C@@H](CO)OC(n3cnc4c(N(C)C)ncnc43)[C@@H]2O)cc1` (stereo not given in full), for which the inhibition in test [1] amounted to 52.2%. Also, in test [2], the score stood at 1.68. In test [3], the rescue above control is -10.3. The cytochrome c release ratio in test [4] was 1.17. The compound also gave an inhibition of aggregation in [5] of 54%. Also, in [15], the normalised LDH release came out at 1. Moreover, the glutamate uptake change in test [6] is 15.3%. The same compound had an aggregation suppression score in test [8] of 1.32. The parasite load remaining in [9] was 54.7% (inactive) and 3.3% (inactive). For the same compound, the viability in [9] was 40.9% and 70.7%. Further, in test [10], the red/green cell ratio (normalised) is 1 (inactive). The normalised cell number in test [10] (setting [17]) and in test [10] (setting [18]) was 0.94 each time. Also, the fold change in test [11] (setting [19]) was 1.05 (inactive); in test [11] (setting [20]) it was 1.45. Also, the results for the cell count in test [11] (setting [21]) and in [11] (setting [22]) were 385 and 366, respectively.
For `CCCCCCCC/C=C\CCCCCCCC(=O)O`, the red/green cell ratio (normalised) in test [10] was 1.2 (inactive). Besides, the normalised cell number amounted to 0.8 in test [10] (setting [17]) and 0.96 in test [10] (setting [18]). Moreover, the fold change in test [11] (setting [19]) is 0.965 (inactive) and 1.03 (inactive); in test [11] (setting [20]) it was 0.674 and 0.77. For the same compound, the cell count was 8820 and 6040 in test [11] (setting [21]); 9140 and 5860 in test [11] (setting [22]). In test [13], the remaining NAD is 10 nM (inactive).
The compound `CC(C)[C@@H]1CC[C@@H](C)C[C@H]1O` showed an inhibition in test [1] of 18.8%. Further, the score in [2] stood at 1.2. Further, the protection in test [16] was 54% (active). Also, in test [3], the rescue above control is 5.72. In test [4], the cytochrome c release ratio was found to be 0.66. Further, the inhibition of aggregation in test [5] amounted to 80.3%. In addition, the glutamate uptake change in test [6] amounted to 2.2%. In test [7], this compound displayed an inclusion score of 1. The aggregation suppression score in test [8] was 1.36. Besides, in [9], the parasite load remaining is 176% (inactive) and 64.4% (inactive). In [9], the viability is 87.7% and 95.6%. For the same compound, in test [10], the red/green cell ratio (normalised) is 0.86 (inactive). Also, the figures for the normalised cell number in test [10] (setting [17]) and in test [10] (setting [18]) were 0.91 and 0.79, respectively. Further, the fold change in test [11] (setting [19]) was 0.95 (inactive); in test [11] (setting [20]), 2.52. Moreover, the figures for the cell count in test [11] (setting [21]) and in test [11] (setting [22]) were 12500 and 13100, respectively. Also, the remaining NAD in test [13] is 10 nM (inactive). Further, in test [12], the luciferase signal was 44 AU (inactive).

(Values after PubChem BioAssay.)
